# Experimental data taken from PubChem BioAssay (Tox21).
# A number with no mark means an inactive call. Results filed as inconclusive are left out. Entries that show only a call come without a potency. Calls of active or inactive are those of the source. Unless noted, calls follow the shape of the full dose curve.
# Columns and labels:
# [1] = Nuclear factor erythroid 2-related factor 2/antioxidant responsive element (Nrf2/ARE) small molecule agonists: qHTS cell viability counter screen in human keratinocytes (AID 1919968; active = well fitted curve in the direction sought with a large enough effect in the repeat runs; an effect the other way counts as inactive or inconclusive; also: nearly all actives have a fitted effect of over 55% in size; also: potency is read from the fitted curve at half-maximal effect)
# In short: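 KeratinoSens HaCaT cells, 1,500/well, preincubated 5 h, then exposed to compounds in DMSO for 23 h at 37 C/5% CO2. Viability read as CellTiter-Fluor fluorescence after 1 h, in the same wells as the ARE-luciferase read.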
# [2] = Nuclear factor erythroid 2-related factor 2/antioxidant responsive element (Nrf2/ARE) small molecule agonists: luciferase reporter gene qHTS assay in human keratinocytes (AID 1919969); also: nearly all actives have a fitted effect of over 35% in size; also: potency is read from the fitted curve at half-maximal effect
# [3] = molecular target: Gonadotropin-releasing hormone receptor (Homo sapiens) (UniProt P30968); assay: Human gonadotropin-releasing hormone receptor (GnRHR) small molecule agonists, calcium flux assay in GnRHR-HEK293 cells (AID 1920063); also: nearly all actives have a fitted effect of over 35% in size
# In short: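 HEK293 cells stably expressing human GnRHR were dye-loaded for 1 h at 37 C. Compound was added in agonist mode and fluorescence (Ex/Em 480/540) recorded kinetically for 3 min. Fifteen concentrations, triplicates.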
# [4] = molecular target: KiSS-1 receptor (Homo sapiens) (UniProt Q969F8); assay: Human kisspeptin (KISS1R) small molecule agonists, calcium flux assay in KISS1R-HEK293 cells (AID 1920064; active = well fitted curve in the direction sought with a large enough effect in the repeat runs; an effect the other way counts as inactive or inconclusive)
# In short: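 HEK293 cells stably expressing human KISS1R were loaded with calcium dye for 1 h at 37 C, then given compound; fluorescence (Ex/Em 480/540) was read kinetically for 3 min. Fifteen concentrations, triplicate.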
# [5] = G protein-coupled receptor (GPCR) small molecule agonists, calcium flux assay: HEK293 wild type cell line counter screen (AID 1920065)
# In short: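 Wild-type HEK293 cells plated 18 h, loaded with calcium dye 1 h at 37 C, then compounds added in agonist mode (ATP as positive control). Kinetic fluorescence Ex/Em 480/540 recorded 3 min at 1 sec intervals; 15 concentrations, triplicate.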
# [6] = p53 small molecule agonists, cell-based qHTS assay with human liver microsomes (AID 1963577)
# In short: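 Fluorescence of the beta-lactamase reporter in p53RE-bla cells, detected with LiveBLAzer substrate (2 h, room temperature, dark), served as the read-out after 16 h compound exposure at 37 C with human liver microsomes and NADPH, each 0.5 mg/mL final.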
# [7] = p53 small molecule agonists, cell-based qHTS assay with rat liver microsomes (AID 1963578)
# In short: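 Cells carrying a p53 response element–beta-lactamase reporter were plated and rested 5 h, then dosed with compound in DMSO plus rat liver microsomes and NADPH, each at 0.5 mg/mL final. After 16 h at 37 C, LiveBLAzer substrate was added for 2 h.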
# [8] = p53 small molecule agonists, cell-based qHTS assay with human liver microsomes: qHTS cell viability counter screen (AID 1963579); also: nearly all actives have a fitted effect of over 45% in size
# In short: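 Cytotoxicity counter screen: p53RE-bla, 4,000 cells/well; 5 h settle, 37 C/5% CO2; cpd + HLM 0.5 mg/mL + NADPH 0.5 mg/mL (final); 16 h, 37 C; CellTiter-Glo, 30 min RT, luminescence.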
# [9] = p53 small molecule agonists, cell-based qHTS assay with rat liver microsomes: qHTS cell viability counter screen (AID 1963580); also: nearly all actives have a fitted effect of over 45% in size; also: potency is read from the fitted curve at half-maximal effect
# In short: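 In HCT-116 cells carrying a p53 response element-bla reporter, compounds were metabolically activated in situ by rat liver microsomes with NADPH over 16 h. Cell ATP content then served as the cytotoxicity measure.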
# [10] = p53 small molecule agonists, cell-based qHTS assay: qHTS cell viability counter screen (AID 1963581); also: nearly all actives have a fitted effect of over 45% in size
# In short: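 p53RE-bla HCT-116 cells, compounds added 5 h after plating and incubated 16 h at 37 C. Cytotoxicity measured in the same wells as intracellular ATP by CellTiter-Glo luminescence after 30 min at room temperature.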
# [11] = p53 small molecule agonists, cell-based qHTS assay (AID 1963582; active = well fitted activation curve with a large enough effect in the signal ratio in the repeat runs, not every such curve was filed as active; the % refers to the signal ratio)
# In short: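 p53RE-bla reporter cells, compounds added in DMSO after 5 h plating, incubated 16 h at 37 C. Beta-lactamase read via 2 h room-temperature LiveBLAzer B/G FRET substrate, fluorescence intensity.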
# [12] = molecular target: 5-hydroxytryptamine receptor 2A (Homo sapiens) (UniProt P28223); assay: 5-hydroxytryptamine receptor 2A (HTR2A) small molecule antagonists, cell-based qHTS assay (AID 1963586); also: nearly all actives have a fitted effect of over 45% in size
# In short: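 Antagonist-mode intracellular calcium assay: DOI (4 nM) added after 5 min compound pre-incubation at room temperature to dye-loaded HTR2A-CHO cells. Fluorescence followed for 3 min, sampled every second.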
# [13] = molecular target: 5-hydroxytryptamine receptor 2A (Homo sapiens) (UniProt P28223); assay: 5-hydroxytryptamine receptor 2A (HTR2A) small molecule agonists, cell-based qHTS assay (AID 1963587); also: nearly all actives have a fitted effect of over 30% in size
# In short: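 HTR2A-CHO cells, plated 18 h at 37 C/5% CO2, dye-loaded 1 h at 37 C; compounds in DMSO added by pin tool (agonist mode). Intracellular calcium flux read as kinetic fluorescence on FDSS over 2 min at 1 s intervals.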
# [14] = molecular target: Muscarinic acetylcholine receptor M1 (Homo sapiens) (UniProt P11229); assay: Cholinergic receptor muscarinic 1 (CHRM1) small molecule antagonists, cell-based qHTS assay (AID 1963588); also: nearly all actives have a fitted effect of over 40% in size
# In short: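 CHRM1-CHO calcium-flux assay, antagonist mode. Cells were seeded 18 h, dye-loaded 1 h at 37 C and given compound for 5 min at RT, then acetylcholine was added at 50nM. FDSS fluorescence was read 3 min; 15 concentrations, three runs.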
# [15] = molecular target: Muscarinic acetylcholine receptor M1 (Homo sapiens) (UniProt P11229); assay: Cholinergic receptor muscarinic 1 (CHRM1) small molecule agonists, cell-based qHTS assay (AID 1963589); also: nearly all actives have a fitted effect of over 35% in size
# In short: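 CHO cells stably expressing human CHRM1 were loaded with calcium dye for 1 h at 37 C, then compound was added in agonist mode. Intracellular calcium fluorescence was followed kinetically at 1 s intervals. Fifteen concentrations were tested in three independent runs.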
# [16] = cAMP Responsive Elements (CRE) small molecule antagonists, cell-based qHTS assay (AID 1963591; active = well fitted inhibition curve with a large enough effect in the signal ratio in the repeat runs, not every such curve was filed as active; the % refers to the signal ratio)
# In short: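 CRE-bla HEK293T cells plated 18 h, then given compound plus NKH477 at 0.25 uM final for 3 h at 37C. Beta-lactamase reporter read with LiveBLAzer B/G FRET substrate after 2 h at room temperature.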
# [17] = molecular target: Beta-2 adrenergic receptor (Homo sapiens) (UniProt P07550); assay: Adrenergic beta2 receptor (ADRB2) small molecule antagonists, cell-based qHTS assay (AID 1963592); also: series mostly up to about 92 µM; nearly all actives have a fitted effect of over 50% in size
# In short: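 Cells (CHO, stable ADRB2 overexpression) incubated 18-20hr at 37C; compounds added from DMSO; agonist mix (1nM isoproterenol, 100uM IBMX, 25uM Ro-20-1724) added; 0.5hr RT; d2-cAMP and anti-cAMP-cryptate added; 1hr RT; 665/615 nm read.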
# [18] = molecular target: D(2) dopamine receptor (Homo sapiens) (UniProt P14416); assay: Dopamine D2 receptor (DRD2) small molecule agonists, cell-based qHTS assay (AID 1963594); also: nearly all actives have a fitted effect of over 35% in size
# In short: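 HEK293 cells stably expressing DRD2 were cultured 24 h at 37 C, then given Ro20-1724 (0.1 mM final) and compounds for 10 min at room temperature. NKH477 (200nM) was then added for 30 min. cAMP was read by HTRF.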
# [19] = molecular target: D(2) dopamine receptor (Homo sapiens) (UniProt P14416); assay: Dopamine D2 receptor (DRD2) small molecule antagonists, cell-based qHTS assay (AID 1963595; active = well fitted inhibition curve with a large enough effect in the signal ratio in the repeat runs, with a control signal flat; the % refers to the signal ratio)
# In short: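 Stable D2 receptor HEK293 line, 24 h after seeding. Compound preincubated 10 min, then quinpirole (12 nM) with forskolin analogue NKH477 (200 nM), 30 min, room temperature. Detection by time-resolved FRET of cAMP.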
# [20] = cAMP Responsive Elements (CRE) small molecule agonists, cell-based qHTS assay (AID 1963590)
# In short: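 CRE-bla HEK 293T cells, 2,000/well in DMEM with 10% dialyzed FBS and 25 mM HEPES, pre-incubated 18 h at 37 C, then exposed to compound 3 h at 37 C. Beta-lactamase reporter read with LiveBLAzer B/G FRET substrate after 2 h at room temperature.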
# Sequence of KiSS-1 receptor (Homo sapiens) (Q969F8 whole entry, looked up): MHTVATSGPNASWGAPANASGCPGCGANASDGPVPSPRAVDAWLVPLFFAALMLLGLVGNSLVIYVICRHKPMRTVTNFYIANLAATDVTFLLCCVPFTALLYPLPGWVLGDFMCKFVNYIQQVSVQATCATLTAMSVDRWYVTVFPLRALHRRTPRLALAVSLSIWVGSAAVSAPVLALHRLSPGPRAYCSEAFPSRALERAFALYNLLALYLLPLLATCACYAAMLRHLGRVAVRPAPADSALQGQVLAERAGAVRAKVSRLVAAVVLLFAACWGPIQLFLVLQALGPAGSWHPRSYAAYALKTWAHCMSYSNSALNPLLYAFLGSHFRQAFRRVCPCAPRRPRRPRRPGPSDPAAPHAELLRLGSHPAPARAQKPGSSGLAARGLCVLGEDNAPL
# Sequence of Muscarinic acetylcholine receptor M1 (Homo sapiens) (P11229 whole entry, looked up): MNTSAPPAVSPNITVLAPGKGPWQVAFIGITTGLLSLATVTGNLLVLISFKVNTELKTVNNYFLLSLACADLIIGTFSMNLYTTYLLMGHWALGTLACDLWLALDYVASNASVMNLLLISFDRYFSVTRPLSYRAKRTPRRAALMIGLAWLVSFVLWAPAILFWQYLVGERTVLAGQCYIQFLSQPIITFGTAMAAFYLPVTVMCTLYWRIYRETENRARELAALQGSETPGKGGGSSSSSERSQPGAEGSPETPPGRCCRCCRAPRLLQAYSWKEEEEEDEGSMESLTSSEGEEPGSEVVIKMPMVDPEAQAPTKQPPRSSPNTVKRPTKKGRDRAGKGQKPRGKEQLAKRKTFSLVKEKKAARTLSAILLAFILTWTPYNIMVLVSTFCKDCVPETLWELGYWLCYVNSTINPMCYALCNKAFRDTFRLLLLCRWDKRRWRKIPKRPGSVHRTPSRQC
# Sequence of D(2) dopamine receptor (Homo sapiens) (P14416 whole entry, looked up): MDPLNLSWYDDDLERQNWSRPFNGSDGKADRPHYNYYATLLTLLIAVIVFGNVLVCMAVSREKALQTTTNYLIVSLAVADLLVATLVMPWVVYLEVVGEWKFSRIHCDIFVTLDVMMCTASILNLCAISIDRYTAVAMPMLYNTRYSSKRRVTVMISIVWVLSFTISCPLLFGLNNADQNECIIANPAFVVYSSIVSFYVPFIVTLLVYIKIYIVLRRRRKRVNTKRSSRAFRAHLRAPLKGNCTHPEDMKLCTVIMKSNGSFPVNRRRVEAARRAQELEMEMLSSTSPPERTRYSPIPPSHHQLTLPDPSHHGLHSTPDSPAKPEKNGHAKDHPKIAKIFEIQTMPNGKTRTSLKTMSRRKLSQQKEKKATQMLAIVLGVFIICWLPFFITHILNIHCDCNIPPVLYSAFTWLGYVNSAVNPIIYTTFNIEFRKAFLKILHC
# Sequence of 5-hydroxytryptamine receptor 2A (Homo sapiens) (P28223 whole entry, looked up): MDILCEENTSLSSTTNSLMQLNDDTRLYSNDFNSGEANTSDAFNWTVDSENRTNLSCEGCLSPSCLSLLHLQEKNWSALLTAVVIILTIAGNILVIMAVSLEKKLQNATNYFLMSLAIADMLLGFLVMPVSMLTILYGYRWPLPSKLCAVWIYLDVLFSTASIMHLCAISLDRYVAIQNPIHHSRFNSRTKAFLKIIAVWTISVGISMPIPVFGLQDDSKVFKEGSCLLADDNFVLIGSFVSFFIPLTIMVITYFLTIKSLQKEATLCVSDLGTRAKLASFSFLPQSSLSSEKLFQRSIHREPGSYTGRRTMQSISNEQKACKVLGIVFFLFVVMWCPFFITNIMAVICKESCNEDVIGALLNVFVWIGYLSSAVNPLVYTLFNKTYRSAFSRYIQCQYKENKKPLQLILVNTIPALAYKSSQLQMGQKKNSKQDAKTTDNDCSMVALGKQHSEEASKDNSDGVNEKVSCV
# Sequence of Beta-2 adrenergic receptor (Homo sapiens) (P07550 whole entry, looked up): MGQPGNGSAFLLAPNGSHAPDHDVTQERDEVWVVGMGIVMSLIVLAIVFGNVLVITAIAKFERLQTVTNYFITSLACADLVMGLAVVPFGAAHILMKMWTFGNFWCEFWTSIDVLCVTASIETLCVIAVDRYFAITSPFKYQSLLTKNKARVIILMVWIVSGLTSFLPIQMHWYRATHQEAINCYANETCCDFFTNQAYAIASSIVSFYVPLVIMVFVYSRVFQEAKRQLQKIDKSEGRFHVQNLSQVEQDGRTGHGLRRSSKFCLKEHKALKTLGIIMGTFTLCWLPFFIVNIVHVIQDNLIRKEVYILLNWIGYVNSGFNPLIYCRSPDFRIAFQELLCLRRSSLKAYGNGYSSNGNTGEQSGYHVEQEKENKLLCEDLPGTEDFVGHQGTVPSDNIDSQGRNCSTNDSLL
# Sequence of Gonadotropin-releasing hormone receptor (Homo sapiens) (P30968 whole entry, looked up): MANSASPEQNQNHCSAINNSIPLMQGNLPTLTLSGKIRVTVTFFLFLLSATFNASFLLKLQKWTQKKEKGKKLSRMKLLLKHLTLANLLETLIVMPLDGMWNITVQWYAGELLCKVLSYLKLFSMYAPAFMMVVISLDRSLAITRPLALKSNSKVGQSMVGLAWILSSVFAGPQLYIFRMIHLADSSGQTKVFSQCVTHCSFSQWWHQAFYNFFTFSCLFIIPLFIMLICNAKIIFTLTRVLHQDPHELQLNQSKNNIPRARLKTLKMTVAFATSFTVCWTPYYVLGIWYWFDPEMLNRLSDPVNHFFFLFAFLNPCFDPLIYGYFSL
Compound,Potency [1],Potency [2],Potency [3],Potency [4],Potency [5],Potency [6],Potency [7],Potency [8],Potency [9],Potency [10],Potency [11],Potency [12],Potency [13],Potency [14],Potency [15],Potency [16],Potency [17],Potency [18],Potency [19],Potency [20]
CC(C)[C@@H](Nc1ccc(C(F)(F)F)cc1Cl)C(=O)OC(C#N)c1cccc(Oc2ccccc2)c1 (some centres not stated),inactive,inactive,inactive,inactive,inactive,inactive,inactive,inactive,inactive,inactive,inactive,inactive,inactive,inactive,inactive,inactive,inactive,inactive,inactive,–
N#CCCl,inactive,inactive,inactive,inactive,inactive,inactive,inactive,inactive,inactive,inactive,inactive,inactive,inactive,inactive,inactive,–,inactive,inactive,inactive,–
CN(C)CCc1c[nH]c2ccc(O)cc12,inactive,67 µM (active),inactive,inactive,inactive,inactive,inactive,inactive,inactive,inactive,inactive,inactive,–,inactive,inactive,inactive,–,–,–,inactive
O=c1[nH]c2cc(Cl)ccc2n1C1CCNCC1,inactive,inactive,inactive,inactive,inactive,inactive,inactive,inactive,inactive,inactive,inactive,inactive,inactive,inactive,inactive,–,–,inactive,inactive,inactive
COC(=O)N(C(=O)N1CO[C@@]2(C(=O)OC)Cc3cc(Cl)ccc3C2=N1)c1ccc(OC(F)(F)F)cc1,inactive,inactive,inactive,inactive,inactive,inactive,inactive,inactive,inactive,inactive,inactive,inactive,inactive,inactive,inactive,–,inactive,inactive,inactive,–
C/C(=C\c1ccccc1)[N+](=O)[O-],30.6 µM (active),15.4 µM (active),inactive,inactive,inactive,inactive,inactive,inactive,36.3 µM (active),inactive,inactive,inactive,inactive,inactive,inactive,inactive,inactive,inactive,inactive,–
Cc1cc(Cl)ccc1O[C@H](C)C(=O)O,inactive,inactive,inactive,inactive,inactive,inactive,inactive,inactive,inactive,inactive,inactive,inactive,inactive,inactive,inactive,inactive,inactive,inactive,inactive,–
